Screening data (PubChem)
HEK293 cAMP ctrl: parental HEK293 cAMP activation (counter-screen); parental HEK293 CNG cAMP sensor, membrane potential fluorescence; Potency, µM (titrated, usually from 57.1 µM), without a hit: at the top dose activation, hits mostly activators; 2.5% of 73,000 active; AID 938; active = well fitted activation curve with a large enough effect; inconclusive = small, poorly fitted or top-dose-only effect; inactive = no such curve, though single readings can be large or run the other way; also: % of control where 0% means no effect; nearly all actives have a fitted effect of over 55% in size
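Parental HEK 293 cells stably expressing a cAMP-gated CNG channel were loaded with membrane potential dye containing 100 uM RO 20-1724 for 60 min. Compound added for 30 min; depolarization read as fluorescence intensity at 590 nm.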
TSHR agonist: TSH receptor (human) agonism; P16473; HEK293-CNG-TSHR cells (CNG channel as cAMP sensor), membrane potential dye, cAMP; Potency, µM (titrated, usually from 57.1 µM), for inactives: at the highest dose activation, most hits filed as activators; 0.48% of 73,000 active; AID 926; active = well fitted activation curve with a large enough effect in the main read-out, with a control signal flat, not every such curve was filed as active; inconclusive = small, poorly fitted or top-dose-only effect, or a change in a side signal; inactive = no such curve, though single readings can be large or run the other way; % of control where 0% means no effect;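 also: the control signal comes from parental cells without the receptor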
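HEK 293 cells stably expressing TSHR and a modified CNG channel, with CNG-only parental cells as counterscreen, were preloaded 60 min at room temperature with membrane potential dye containing 100 uM RO 20-1724. Compound exposure was 30 min, and depolarization was read as fluorescence at 590 nm.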
GBA mod: alters purified human glucocerebrosidase activity. P04062. purified enzyme, resorufin glucoside fluorescence (screen aimed at inhibitors), 20 min. Potency, µM. 1.1% of 48,000 active. AID 360; in the data active = potency below about 15 µM; inconclusive = mostly about 16 µM to 33 µM;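 also: the screen sought inhibitors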
Target sequence (P04062 whole entry, looked up): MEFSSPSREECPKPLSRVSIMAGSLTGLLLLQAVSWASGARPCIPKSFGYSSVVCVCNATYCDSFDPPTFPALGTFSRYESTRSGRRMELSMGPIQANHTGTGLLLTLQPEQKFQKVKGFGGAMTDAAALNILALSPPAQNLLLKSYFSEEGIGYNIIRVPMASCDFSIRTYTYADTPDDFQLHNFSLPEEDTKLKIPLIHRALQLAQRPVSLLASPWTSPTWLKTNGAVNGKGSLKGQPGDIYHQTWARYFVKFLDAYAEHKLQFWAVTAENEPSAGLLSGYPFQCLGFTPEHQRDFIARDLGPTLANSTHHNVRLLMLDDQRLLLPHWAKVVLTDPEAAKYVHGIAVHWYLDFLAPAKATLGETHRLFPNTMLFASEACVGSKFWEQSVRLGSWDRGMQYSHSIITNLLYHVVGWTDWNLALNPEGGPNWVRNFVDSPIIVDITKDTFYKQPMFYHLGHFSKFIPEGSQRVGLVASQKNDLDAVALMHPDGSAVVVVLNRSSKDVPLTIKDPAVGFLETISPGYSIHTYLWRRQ
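Normal human glucocerebrosidase (0.2 nM final) was assayed with resorufin β-D-glucopyranoside (30 uM final) in 50mM citric acid/KH2PO4, 10mM sodium taurocholate, 0.01% tween-20, pH 5.9. Compounds were titrated; fluorescence (Ex 548, Em 600) read after 20 min at RT.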
Bst PK mod: alters activity of Bacillus stearothermophilus pyruvate kinase | purified pyruvate kinase, luminescence ATP production; ribose 5-phosphate activator present at AC10 | Potency, µM | 1.2% of 51,000 active; in the data active = potency below about 11 µM; inconclusive = mostly about 12 µM to 25 µM;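 the screen sought inhibitors and activators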;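 also: scaled between full activation by ribose 5 phosphate and full inhibition by luteolin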
Active calls of the source: *; i = inactive; ? = inconclusive; · = no result shown; [ ] = another dose, or the depositor's remark. The list is not random: actives were taken first. Their share in the collection is about 4%. Potency is read from the fitted curve at half-maximal effect.

SMILES	HEK293 cAMP ctrl	TSHR agonist	GBA mod	Bst PK mod
COC(=O)[C@@]1(Cc2ccc(OC)cc2)[C@H]2c3cc(C(=O)N4CCCC4)n(Cc4ccc(S(C)(=O)=O)cc4)c3C[C@H]2CN1C(=O)c1ccccc1	20µM*	?	·	·
CC(C(=O)OCC(=O)Nc1ccc2c(c1)OCO2)N1C(=O)c2ccccc2C1=O (stereo unspecified)	17.9%	11.7%	>76.9	>57
O=C(O)[C@H]([C@H]1NCCS1)N1C(=O)c2ccccc2C1=O	-6.5%[11.4 µM]	-3.3%[11.4 µM]	·	·
COc1cccc(-c2nnc(SCc3ccc(C#N)cc3)n2Cc2ccco2)c1	6.31µM*	?	>76.9	>57
CCC(c1nnnn1Cc1ccco1)N(Cc1ccccc1OC)Cc1cc2cc(C)ccc2[nH]c1=O (stereo unspecified)	?	?	>76.9	>57
COC(=O)c1oc2ccc(Br)cc2c1NC(=O)CCCN1C(=O)c2ccccc2C1=O	5.4%	-1.3%	·	·
Cc1ccnc(N2CCCC(C(=O)Nc3nnc(C)s3)C2)n1 (stereo unspecified)	8.0%	0.0%	·	>57
COc1ccc(C(c2nnnn2C2CCCC2)N2CCC(C)CC2)c(OC)c1 (stereo unspecified)	15.8µM*	?	>76.9	>57
CC1=C(C(=O)Nc2ccccc2)C(c2ccco2)C(C#N)=C(SCC(=O)Nc2cccc(C)c2C)N1 (stereo unspecified)	4.8%	14.8%	8.55*	>57
CCCNC(=O)C1=C(C)C(=O)OC12CCC(C)CC2 (stereo unspecified)	19.4%	5.5%	·	·
c1cncc(-c2nc(NCc3cccs3)c3ccccc3n2)c1	14.1%	31.6µM*	·	·
CN(C)CCCNCCCN	-26.7%	-14.5%	·	·
CC1(C)Cc2ccccc2-c2nnc(SCC(=O)Nc3nc4ccccc4s3)n21	5.01µM*	?	>76.9	>57
Cc1occc1-c1nnc(SCC(=O)Nc2ccccc2N2CCCCC2)n1C	31.6µM*	?	>76.9	>57
Cc1cc(C(=O)CN2C(=O)c3ccccc3C2=O)c(C)n1Cc1cccs1	1.9%	3.0%	>76.9	11.3*
CCCCOC(=O)c1ccc(Nc2ncnc3nc[nH]c23)cc1	2.6%	0.2%	·	·
CC(C)(C)c1ccc(C(=O)/C=C2\NC(=O)CS2)cc1	-12.6%	2.7%	·	3.3*
O=C1C2=C(Nc3cc([N+](=O)[O-])ccc3N2)O[C@@H]1c1c[nH]c2ccc(COc3ccccc3)cc12	-4.0%[11.4 µM]	-0.7%[11.4 µM]	·	·
Fc1ccc(C(c2nnnn2Cc2ccco2)N2CCN(C3CCCCC3)CC2)cc1 (stereo unspecified)	?	?	>76.9	>57
CC(=O)C(C)Oc1ccc2c3c(c(=O)oc2c1)CCCCC3 (stereo unspecified)	15.8%	25.1µM*	>76.9	·
CN(C)S(=O)(=O)c1ccc(N2CCN(S(=O)(=O)c3ccc(F)cc3)CC2)c(Cl)c1	16.9%	3.4%	>76.9	6.06*
COc1ccc(C)cc1NC(=O)CN(Cc1nnc(-c2ccc(Cl)cc2)o1)C1CCCC1	15.8µM*	?	>76.9	4.71*
CCN(CCO)C[C@H]1CCC[C@H]2CCCC[C@@H]21	0.2%[11.4 µM]	4.4%[11.4 µM]	·	·
COc1ccc(OCc2cccc(C(=O)O)c2)cc1	6.1%	3.9%	>76.9	1.16*
CN1CCN(CC(=O)N2c3ccccc3Sc3cc4ccccc4cc32)CC1	23.0%[11.4 µM]	9.8%[11.4 µM]	·	·
SMILES	HEK293 cAMP ctrl	TSHR agonist	GBA mod	Bst PK mod
CCc1c(C)nc2cc(-c3ccc(OC)c(OC)c3)nn2c1N1CCCC1	?	?	>76.9	i
O=S(=O)(c1ccccc1)N1CCC2(CCCN(c3ccccc3)C2)CC1	25.1µM*	?	·	·
O=C(CSc1ncnc2c1oc1ccccc12)N1CCCc2ccccc21	31.6µM*	?	>76.9	>57
COc1ccc(-n2nc3ccccc3n2)cc1	8.0%	6.3%	>76.9	·
CCCn1c(=N)n(CCOc2ccc(OC)cc2)c2ccccc21	8.8%	10.1%	5.9*	>57
COC(=O)N1CCC2(CCCN(C(=O)Nc3cccc(C#N)c3)C2)CC1	12.5%	2.4%	·	·
COc1ccc(CN(C(=O)CN2C(=O)COc3ccccc32)C2CCCC2)c(OC)c1	20µM*	?	>76.9	>57
O=C(Cn1nc(Cc2cccnc2)c2ccccc2c1=O)N1CCN(c2ccccn2)CC1	-1.6%	-11.3%	·	·
CN(C)c1ccc(-c2nccc(Nc3ccc(F)cc3)n2)cc1	-11.8%	-0.2%	·	·
Cc1ccc(C(=O)N2CCN(c3ccccc3)CC2)cc1C	25.1µM*	?	·	·
Cc1ccccc1OCC(O)Cn1c(=N)n(CCN2CCOCC2)c2ccccc21 (stereo unspecified)	10µM*	?	i	>57
CCOC(=O)c1cnc(-n2nc(C)cc2C)nc1N1CC(C)OC(C)C1 (stereo unspecified)	14.2%	0.8%	>76.9	>57
COc1ccc(N2CCN(Cc3nc4c(c(=O)n(C)c(=O)n4C)n3Cc3ccccc3C)CC2)cc1	3.8%	10µM*	·	·
O=C(O)CCCSc1ccccc1	4.4%[11.4 µM]	0.0%[11.4 µM]	·	·
FC(F)Sc1ccc(Nc2ncnc3nc[nH]c23)cc1	-4.4%	2.1%[11.4 µM]	5.34*	i
